# Publication PMC7862700, “An all-to-all approach to the identification of sequence-specific readers for epigenetic DNA modifications on cytosine”
# What was measured:
# Assay in all cases: DAPPL (digital affinity profiling via proximity ligation, sequencing); 10 mM Tris-HCl pH 7.5, 50 mM NaCl, 1 mM DTT, 4% glycerol, room temperature, 30 min; GST-TFs on glutathione beads, 16-mer random dsDNA library, 0.1% formaldehyde crosslink after washing; high values mean tight binding
# Conditions in all cases: protein: recombinant; tags: N-terminal GST; dsDNA, one strand shown
# FLI1 = molecular target: T1, FLI1 (Homo sapiens, UniProt Q01543 1-452)
# T1 sequence: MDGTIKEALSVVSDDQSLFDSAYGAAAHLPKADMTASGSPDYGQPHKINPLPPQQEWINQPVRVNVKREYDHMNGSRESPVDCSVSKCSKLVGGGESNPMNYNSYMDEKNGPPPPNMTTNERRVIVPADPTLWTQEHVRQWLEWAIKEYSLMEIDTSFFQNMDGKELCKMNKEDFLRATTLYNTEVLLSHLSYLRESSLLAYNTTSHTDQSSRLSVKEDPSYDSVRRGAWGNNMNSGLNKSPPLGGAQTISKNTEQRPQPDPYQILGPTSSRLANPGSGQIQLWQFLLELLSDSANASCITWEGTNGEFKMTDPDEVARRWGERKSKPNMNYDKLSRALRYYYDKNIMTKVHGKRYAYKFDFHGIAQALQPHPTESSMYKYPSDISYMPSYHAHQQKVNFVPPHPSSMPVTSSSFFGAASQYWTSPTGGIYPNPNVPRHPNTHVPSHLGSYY
# Method in brief: (§1)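 After expression in yeast as GST fusions, human transcription factors were bound to glutathione beads, DNA-barcoded and mixed with a tag-only sample. The pools were incubated with 200 nmole of a 16-mer random double-stranded DNA library in Tris/NaCl/DTT/glycerol buffer (30 min, room temperature), washed and crosslinked with 0.1% formaldehyde. Proximity ligation with BsaI/T4 ligase ran for 1 h at 37 °C, before PCR amplification and sequencing on an Illumina NextSeq500. Binding signal is a hexamer's read frequency for a factor divided by its frequency for the tag-only sample.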
# ELK1 = molecular target: T2, ELK1 (Homo sapiens, UniProt P19419 1-428)
# T2 sequence: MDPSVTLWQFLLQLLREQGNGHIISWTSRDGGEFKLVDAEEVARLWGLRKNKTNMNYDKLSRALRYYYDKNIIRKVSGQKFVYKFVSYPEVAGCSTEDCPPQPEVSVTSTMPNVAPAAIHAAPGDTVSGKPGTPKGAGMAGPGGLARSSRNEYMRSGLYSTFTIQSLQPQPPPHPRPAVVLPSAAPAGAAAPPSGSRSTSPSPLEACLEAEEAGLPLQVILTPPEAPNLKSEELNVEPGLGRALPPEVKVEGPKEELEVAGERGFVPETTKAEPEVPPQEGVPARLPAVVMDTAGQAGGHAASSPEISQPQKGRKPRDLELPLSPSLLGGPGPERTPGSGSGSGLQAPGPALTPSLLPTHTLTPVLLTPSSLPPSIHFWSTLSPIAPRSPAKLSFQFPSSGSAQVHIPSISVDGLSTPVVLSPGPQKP
# Method in brief: as §1
# GABPA = molecular target: T3, GABPA (Homo sapiens, UniProt Q06546 1-454)
# T3 sequence: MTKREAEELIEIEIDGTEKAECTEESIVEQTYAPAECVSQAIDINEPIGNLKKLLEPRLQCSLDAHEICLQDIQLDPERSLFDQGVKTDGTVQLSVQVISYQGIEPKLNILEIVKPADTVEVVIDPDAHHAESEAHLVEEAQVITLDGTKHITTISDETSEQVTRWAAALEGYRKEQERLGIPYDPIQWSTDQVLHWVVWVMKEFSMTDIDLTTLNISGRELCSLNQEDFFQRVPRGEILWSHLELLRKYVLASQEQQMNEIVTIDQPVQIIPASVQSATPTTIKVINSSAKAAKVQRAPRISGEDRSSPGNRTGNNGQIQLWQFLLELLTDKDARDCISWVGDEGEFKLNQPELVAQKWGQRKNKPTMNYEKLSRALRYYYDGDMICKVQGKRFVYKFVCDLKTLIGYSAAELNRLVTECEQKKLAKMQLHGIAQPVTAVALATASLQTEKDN
# Method in brief: as §1
# ERG = molecular target: T4, ERG (Homo sapiens, UniProt P11308 1-479)
# T4 sequence: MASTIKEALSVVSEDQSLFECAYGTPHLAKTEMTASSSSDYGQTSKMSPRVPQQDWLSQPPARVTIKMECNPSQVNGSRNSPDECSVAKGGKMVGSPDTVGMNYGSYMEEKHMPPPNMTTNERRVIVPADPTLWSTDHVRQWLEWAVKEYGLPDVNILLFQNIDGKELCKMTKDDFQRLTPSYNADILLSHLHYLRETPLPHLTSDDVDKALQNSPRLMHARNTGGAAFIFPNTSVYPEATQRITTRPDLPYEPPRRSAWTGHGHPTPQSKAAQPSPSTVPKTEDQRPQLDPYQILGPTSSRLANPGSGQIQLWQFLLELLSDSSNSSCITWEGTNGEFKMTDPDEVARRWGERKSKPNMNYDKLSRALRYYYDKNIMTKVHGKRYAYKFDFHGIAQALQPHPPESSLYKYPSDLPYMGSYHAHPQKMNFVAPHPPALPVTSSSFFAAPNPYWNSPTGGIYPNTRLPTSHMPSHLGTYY
# Method in brief: as §1
# ELF1 = ELF1 (Homo sapiens, UniProt P32519 1-619)
# Method in brief: as §1
# EHF = molecular target: T5, EHF (Homo sapiens, UniProt Q9NZC4 1-300)
# T5 sequence: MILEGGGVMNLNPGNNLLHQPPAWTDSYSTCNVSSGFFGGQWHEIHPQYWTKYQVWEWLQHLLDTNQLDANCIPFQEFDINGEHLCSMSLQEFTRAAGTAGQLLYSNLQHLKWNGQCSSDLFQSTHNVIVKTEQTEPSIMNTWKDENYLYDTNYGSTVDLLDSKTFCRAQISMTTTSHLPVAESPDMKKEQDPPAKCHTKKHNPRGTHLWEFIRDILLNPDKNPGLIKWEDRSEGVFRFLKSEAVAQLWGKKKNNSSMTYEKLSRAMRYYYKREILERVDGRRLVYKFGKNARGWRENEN
# Method in brief: as §1
# SPI1 = SPI1 (Homo sapiens, UniProt P17947 1-270)
# Method in brief: as §1
# SPIB = SPIB (Homo sapiens, UniProt Q01892 1-262)
# Method in brief: as §1
# ELK3 = molecular target: T6, ELK3 (Homo sapiens, UniProt P41970 1-407)
# T6 sequence: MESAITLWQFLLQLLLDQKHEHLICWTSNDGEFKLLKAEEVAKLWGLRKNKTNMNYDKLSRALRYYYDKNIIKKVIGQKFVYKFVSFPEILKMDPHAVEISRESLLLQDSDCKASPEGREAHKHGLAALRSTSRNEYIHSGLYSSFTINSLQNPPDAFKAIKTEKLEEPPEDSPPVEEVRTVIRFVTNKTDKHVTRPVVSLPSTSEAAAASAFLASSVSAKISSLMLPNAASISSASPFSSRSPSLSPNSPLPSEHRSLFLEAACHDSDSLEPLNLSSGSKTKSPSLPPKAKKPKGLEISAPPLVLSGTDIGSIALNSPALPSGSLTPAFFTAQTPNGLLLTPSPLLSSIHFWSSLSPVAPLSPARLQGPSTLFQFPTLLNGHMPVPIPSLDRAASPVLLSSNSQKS
# Method in brief: as §1
# FEV = molecular target: T7, FEV (Homo sapiens, UniProt Q99581 1-238)
# T7 sequence: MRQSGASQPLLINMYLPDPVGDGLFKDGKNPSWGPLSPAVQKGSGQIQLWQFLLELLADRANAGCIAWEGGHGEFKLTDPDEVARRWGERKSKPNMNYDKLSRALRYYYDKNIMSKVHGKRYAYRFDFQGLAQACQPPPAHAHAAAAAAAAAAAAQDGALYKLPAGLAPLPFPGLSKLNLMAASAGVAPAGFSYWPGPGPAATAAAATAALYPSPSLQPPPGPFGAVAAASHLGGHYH
# Method in brief: as §1
# ETV5 = ETV5 (Homo sapiens, UniProt P41161 1-510)
# Method in brief: as §1
# SPIC = molecular target: T8, SPIC (Homo sapiens, UniProt Q8N5J4 1-248)
# T8 sequence: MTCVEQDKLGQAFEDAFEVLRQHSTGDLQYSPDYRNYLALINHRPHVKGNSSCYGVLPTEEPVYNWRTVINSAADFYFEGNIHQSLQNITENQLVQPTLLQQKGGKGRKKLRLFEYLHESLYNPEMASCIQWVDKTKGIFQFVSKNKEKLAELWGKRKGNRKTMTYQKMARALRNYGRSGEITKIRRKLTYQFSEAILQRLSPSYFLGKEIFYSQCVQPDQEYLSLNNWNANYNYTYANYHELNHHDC
# Method in brief: as §1
# ELF4 = ELF4 (Homo sapiens, UniProt Q99607 1-663)
# Method in brief: as §1
# ELK4 = molecular target: T9, ELK4 (Homo sapiens, UniProt P28324-2 1-405)
# T9 sequence: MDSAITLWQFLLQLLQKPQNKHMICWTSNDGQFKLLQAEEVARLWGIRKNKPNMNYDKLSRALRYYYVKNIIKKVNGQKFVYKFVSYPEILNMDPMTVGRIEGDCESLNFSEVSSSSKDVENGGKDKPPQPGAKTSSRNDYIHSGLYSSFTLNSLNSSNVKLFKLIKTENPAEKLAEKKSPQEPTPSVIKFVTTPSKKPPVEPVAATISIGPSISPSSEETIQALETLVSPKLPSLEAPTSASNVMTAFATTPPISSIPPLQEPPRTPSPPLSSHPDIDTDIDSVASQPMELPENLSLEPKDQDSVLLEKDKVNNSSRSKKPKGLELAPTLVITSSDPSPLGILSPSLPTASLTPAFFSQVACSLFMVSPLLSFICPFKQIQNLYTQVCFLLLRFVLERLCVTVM
# Method in brief: as §1
# ETV2 = molecular target: T10, ETV2 (Homo sapiens, UniProt O00321 1-342)
# T10 sequence: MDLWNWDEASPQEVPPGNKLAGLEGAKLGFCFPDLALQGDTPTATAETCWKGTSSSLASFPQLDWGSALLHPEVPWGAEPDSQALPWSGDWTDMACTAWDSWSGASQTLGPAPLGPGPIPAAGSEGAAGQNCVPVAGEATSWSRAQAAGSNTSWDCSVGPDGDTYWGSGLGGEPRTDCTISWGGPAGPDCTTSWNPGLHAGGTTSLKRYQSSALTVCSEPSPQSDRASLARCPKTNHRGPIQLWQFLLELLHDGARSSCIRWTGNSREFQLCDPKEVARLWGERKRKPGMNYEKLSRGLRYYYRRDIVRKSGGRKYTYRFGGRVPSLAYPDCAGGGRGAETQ
# Method in brief: as §1
# ELF3 = molecular target: T11, ELF3 (Homo sapiens, UniProt P78545 1-371)
# T11 sequence: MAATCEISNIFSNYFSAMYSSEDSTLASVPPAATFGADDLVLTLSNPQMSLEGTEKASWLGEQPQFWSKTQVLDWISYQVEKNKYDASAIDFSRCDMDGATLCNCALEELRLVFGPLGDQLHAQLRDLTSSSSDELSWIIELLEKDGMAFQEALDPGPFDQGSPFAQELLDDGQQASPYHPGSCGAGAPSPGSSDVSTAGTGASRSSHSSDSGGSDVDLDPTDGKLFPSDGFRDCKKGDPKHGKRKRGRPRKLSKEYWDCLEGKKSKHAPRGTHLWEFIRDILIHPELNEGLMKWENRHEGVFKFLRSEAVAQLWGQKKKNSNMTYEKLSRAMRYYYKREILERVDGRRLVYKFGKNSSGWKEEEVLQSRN
# Method in brief: as §1
# ETV1 = ETV1 (Homo sapiens, UniProt P50549 1-477)
# Method in brief: as §1
# Sequence of ELF1 (P32519 whole entry): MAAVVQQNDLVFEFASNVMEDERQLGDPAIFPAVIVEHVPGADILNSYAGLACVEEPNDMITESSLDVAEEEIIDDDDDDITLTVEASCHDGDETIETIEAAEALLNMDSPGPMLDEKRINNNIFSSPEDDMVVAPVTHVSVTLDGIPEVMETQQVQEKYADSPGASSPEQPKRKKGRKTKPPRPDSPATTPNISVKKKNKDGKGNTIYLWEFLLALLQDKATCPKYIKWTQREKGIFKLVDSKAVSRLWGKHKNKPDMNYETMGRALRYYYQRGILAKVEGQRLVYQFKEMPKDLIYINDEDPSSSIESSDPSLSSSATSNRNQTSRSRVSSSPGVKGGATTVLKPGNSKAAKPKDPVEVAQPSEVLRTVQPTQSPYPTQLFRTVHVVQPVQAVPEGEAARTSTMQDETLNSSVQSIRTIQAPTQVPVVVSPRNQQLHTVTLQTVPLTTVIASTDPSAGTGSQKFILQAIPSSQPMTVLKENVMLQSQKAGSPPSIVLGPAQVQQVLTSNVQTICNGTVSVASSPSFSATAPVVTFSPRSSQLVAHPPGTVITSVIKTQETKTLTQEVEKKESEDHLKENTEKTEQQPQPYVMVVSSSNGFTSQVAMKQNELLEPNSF
# Sequence of ETV5 (P41161 whole entry): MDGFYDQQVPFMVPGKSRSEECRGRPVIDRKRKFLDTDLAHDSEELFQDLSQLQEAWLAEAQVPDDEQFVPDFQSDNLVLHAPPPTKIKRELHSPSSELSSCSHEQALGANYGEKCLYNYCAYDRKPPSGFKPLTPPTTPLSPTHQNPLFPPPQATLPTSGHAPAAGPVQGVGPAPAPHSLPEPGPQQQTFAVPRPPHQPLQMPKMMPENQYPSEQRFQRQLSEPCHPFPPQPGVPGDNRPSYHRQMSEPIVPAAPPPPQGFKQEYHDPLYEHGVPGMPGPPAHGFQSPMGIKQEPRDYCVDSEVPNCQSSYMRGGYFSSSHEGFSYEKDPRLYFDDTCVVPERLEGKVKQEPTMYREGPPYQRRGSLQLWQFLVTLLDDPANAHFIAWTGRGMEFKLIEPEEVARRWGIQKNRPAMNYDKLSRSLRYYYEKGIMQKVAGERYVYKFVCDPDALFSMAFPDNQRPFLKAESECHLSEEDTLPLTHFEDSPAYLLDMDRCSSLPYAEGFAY
# Sequence of ELF4 (Q99607 whole entry): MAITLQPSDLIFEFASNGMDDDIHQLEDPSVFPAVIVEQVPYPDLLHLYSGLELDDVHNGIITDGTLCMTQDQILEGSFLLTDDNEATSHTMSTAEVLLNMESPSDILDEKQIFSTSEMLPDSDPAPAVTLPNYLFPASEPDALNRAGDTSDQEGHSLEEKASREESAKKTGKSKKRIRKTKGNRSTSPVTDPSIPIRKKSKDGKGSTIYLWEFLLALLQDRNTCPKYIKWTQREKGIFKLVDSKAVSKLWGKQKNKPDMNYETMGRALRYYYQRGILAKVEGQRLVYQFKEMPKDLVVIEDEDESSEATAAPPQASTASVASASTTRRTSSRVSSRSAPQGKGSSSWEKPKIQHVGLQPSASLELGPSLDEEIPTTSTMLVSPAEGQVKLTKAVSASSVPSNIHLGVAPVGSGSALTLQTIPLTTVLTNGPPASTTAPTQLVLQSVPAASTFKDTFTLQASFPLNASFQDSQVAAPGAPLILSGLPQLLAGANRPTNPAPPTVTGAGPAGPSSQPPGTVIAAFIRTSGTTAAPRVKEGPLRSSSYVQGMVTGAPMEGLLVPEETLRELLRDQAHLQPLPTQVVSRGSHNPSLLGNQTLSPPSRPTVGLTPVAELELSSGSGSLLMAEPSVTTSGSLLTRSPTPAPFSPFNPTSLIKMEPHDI
# Sequence of SPIB (Q01892 whole entry): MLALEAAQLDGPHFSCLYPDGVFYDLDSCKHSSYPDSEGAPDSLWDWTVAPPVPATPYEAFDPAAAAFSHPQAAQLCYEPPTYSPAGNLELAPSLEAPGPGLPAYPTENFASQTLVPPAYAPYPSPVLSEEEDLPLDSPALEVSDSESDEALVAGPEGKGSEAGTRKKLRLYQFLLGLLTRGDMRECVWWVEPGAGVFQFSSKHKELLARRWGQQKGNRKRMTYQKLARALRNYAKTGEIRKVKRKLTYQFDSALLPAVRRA
# Sequence of ETV1 (P50549 whole entry): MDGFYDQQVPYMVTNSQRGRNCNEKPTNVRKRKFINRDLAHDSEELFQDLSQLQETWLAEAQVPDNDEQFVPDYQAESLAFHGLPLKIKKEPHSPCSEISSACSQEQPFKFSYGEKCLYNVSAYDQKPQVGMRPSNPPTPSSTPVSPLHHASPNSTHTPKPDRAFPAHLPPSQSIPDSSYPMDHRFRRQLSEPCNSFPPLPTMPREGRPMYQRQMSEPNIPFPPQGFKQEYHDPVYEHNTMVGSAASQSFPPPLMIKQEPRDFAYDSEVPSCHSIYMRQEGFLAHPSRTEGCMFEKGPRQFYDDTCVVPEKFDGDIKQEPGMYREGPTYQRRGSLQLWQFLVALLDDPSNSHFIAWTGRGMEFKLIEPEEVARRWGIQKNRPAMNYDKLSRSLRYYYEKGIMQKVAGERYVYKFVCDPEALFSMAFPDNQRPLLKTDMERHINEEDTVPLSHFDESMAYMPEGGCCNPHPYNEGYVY
sequence,measurement,setting,value
GTCCTC,binding signal,FLI1,"1.15 fold enrichment (6-mer frequency, TF over GST control)"
same,binding signal,ELK1,"1.22 fold enrichment (6-mer frequency, TF over GST control)"
same,binding signal,GABPA,"1.17 fold enrichment (6-mer frequency, TF over GST control)"
same,binding signal,ERG,"1.21 fold enrichment (6-mer frequency, TF over GST control)"
same,binding signal,ELF1,"1.18 fold enrichment (6-mer frequency, TF over GST control)"
same,binding signal,EHF,"1.28 fold enrichment (6-mer frequency, TF over GST control)"
same,binding signal,SPI1,"1.25 fold enrichment (6-mer frequency, TF over GST control)"
same,binding signal,SPIB,"1.21 fold enrichment (6-mer frequency, TF over GST control)"
same,binding signal,ELK3,"1.22 fold enrichment (6-mer frequency, TF over GST control)"
same,binding signal,FEV,"1.12 fold enrichment (6-mer frequency, TF over GST control)"
same,binding signal,ETV5,"1.21 fold enrichment (6-mer frequency, TF over GST control)"
same,binding signal,SPIC,"1.14 fold enrichment (6-mer frequency, TF over GST control)"
same,binding signal,ELF4,"1.27 fold enrichment (6-mer frequency, TF over GST control)"
same,binding signal,ELK4,"1.34 fold enrichment (6-mer frequency, TF over GST control)"
same,binding signal,ETV2,"1.4 fold enrichment (6-mer frequency, TF over GST control)"
same,binding signal,ELF3,"1.16 fold enrichment (6-mer frequency, TF over GST control)"
same,binding signal,ETV1,"1.25 fold enrichment (6-mer frequency, TF over GST control)"
CAACAC,binding signal,FLI1,"1.13 fold enrichment (6-mer frequency, TF over GST control)"
same,binding signal,ELK1,"1.23 fold enrichment (6-mer frequency, TF over GST control)"
same,binding signal,GABPA,"1.19 fold enrichment (6-mer frequency, TF over GST control)"
same,binding signal,ERG,"1.1 fold enrichment (6-mer frequency, TF over GST control)"
same,binding signal,ELF1,"1.13 fold enrichment (6-mer frequency, TF over GST control)"
same,binding signal,EHF,"1.09 fold enrichment (6-mer frequency, TF over GST control)"
same,binding signal,SPI1,"1.06 fold enrichment (6-mer frequency, TF over GST control)"
same,binding signal,SPIB,"1.06 fold enrichment (6-mer frequency, TF over GST control)"
same,binding signal,FEV,"1.11 fold enrichment (6-mer frequency, TF over GST control)"
same,binding signal,ETV5,"1.07 fold enrichment (6-mer frequency, TF over GST control)"
same,binding signal,SPIC,"1.08 fold enrichment (6-mer frequency, TF over GST control)"
same,binding signal,ELF4,"1.14 fold enrichment (6-mer frequency, TF over GST control)"
same,binding signal,ELK4,"1.2 fold enrichment (6-mer frequency, TF over GST control)"
same,binding signal,ETV2,"1.08 fold enrichment (6-mer frequency, TF over GST control)"
same,binding signal,ELF3,"1.09 fold enrichment (6-mer frequency, TF over GST control)"
same,binding signal,ETV1,"1.11 fold enrichment (6-mer frequency, TF over GST control)"
